Among the data in PubChem BioAssay are inhibition values, retold here.

Structures are written as SMILES. Values without a mark were called inactive. No rule for the calls is given here.

Chain of Pantothenate synthetase (Mycobacterium tuberculosis (strain ATCC 25618 / H37Rv)) (P9WIL5 whole entry, looked up): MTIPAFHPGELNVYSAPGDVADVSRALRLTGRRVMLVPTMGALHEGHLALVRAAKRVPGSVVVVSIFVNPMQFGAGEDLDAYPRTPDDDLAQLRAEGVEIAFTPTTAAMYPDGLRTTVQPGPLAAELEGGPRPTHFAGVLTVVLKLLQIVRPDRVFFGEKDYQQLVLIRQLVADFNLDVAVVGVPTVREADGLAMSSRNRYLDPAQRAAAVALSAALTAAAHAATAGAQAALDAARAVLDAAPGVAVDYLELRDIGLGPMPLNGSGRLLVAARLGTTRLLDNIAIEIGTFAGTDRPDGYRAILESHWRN

This experiment concerns the target Pantothenate synthetase (Mycobacterium tuberculosis (strain ATCC 25618 / H37Rv)) (UniProt P9WIL5). As to the kind of experiment: Recombinant Mtb pantothenate synthetase (PanC) inhibitors, coupled enzyme, confirmatory (AID 375).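 Also: 0% = full reaction with vehicle and 100% = no enzyme background.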 The following applies: coupled enzyme assay; at 10 µM, hits give high values.
Turning to `CC[C@H](C)C(=O)O[C@H]1C[C@@H](C)C=C2C=C[C@H](C)[C@H](CC[C@@H]3C[C@@H](O)CC(=O)O3)[C@H]21`, the inhibition was 5%.

`CCN(CC)C(=O)CSc1nnc(-c2cc(OC)cc(OC)c2)o1`: the inhibition was 0%.

For `Cc1ccc2c(c1)nnn2C1CCN(C(=O)NC23CC4CC(CC(C4)C2)C3)CC1`, the inhibition is 0%.

On to `CCOC(=O)CCC(=O)Nc1ccc(S(=O)(=O)N2CCCC2)cc1`, for which the inhibition is 0%.

On to `CCCC(O)(CCN(C)C)c1ccc(OC)cc1` (stereo not given), for which the inhibition was 0%.

Turning to `O=C(CSc1ncccn1)c1ccccc1Br`, the inhibition was 7%.

For `CC(=O)Nc1cccc(NC(=O)CSc2nn3c(=O)c(C)nnc3s2)c1`, the inhibition was 2%.

As to `CC(Sc1nnnn1-c1ccccc1)C(=O)Nc1ccc(Cl)cn1` (stereo not given), the inhibition is 2%.

In the case of `Cc1ccc2nc(-c3ccccn3)cc(C(=O)N3CCN(c4ncccn4)CC3)c2c1`, the inhibition was 3%.

Take `NS(=O)(=O)c1ccc(NC(=O)CSc2nnc(Cc3cccs3)n2-c2ccccc2)cc1`: the inhibition is 1%.

As to `Cc1cc(C(=O)NCCN2CCN(c3cccc(Cl)c3)CC2)n(-c2ccccc2)n1`, the inhibition was 0%.

As for `CCC(C)NC(=O)c1ccccc1NC(=O)C(C)N(c1ccccc1)S(C)(=O)=O` (stereo not given), the inhibition is 0%.

As for `Cc1csc2nc(CNC(=O)c3ccco3)cn12`, the inhibition was 0%.

In the case of `COC(=O)Nc1sc2c(c1C(N)=O)CCCCCC2`, the inhibition was 2%.

With `CCOC(=O)N1CCN(c2c(NCCN(C)Cc3ccccc3)c(=O)c2=O)CC1`, the inhibition was 0%.

Turning to `COc1ccc(C)cc1C(=O)CCC(=O)Nc1ccccc1N1CCOCC1`, the inhibition is 2%.

Consider `CC(=O)c1cccc(NC(=O)N2CCCC2C(=O)NCc2ccc(C)cc2)c1` (stereo not given), for which the inhibition is 4%.

Take `O=C(CSCCSCC(=O)c1ccco1)c1ccco1`: the inhibition was 0%.

`CN(C)S(=O)(=O)c1ccc(S(=O)(=O)Nc2ccc3c(c2)oc2ccccc23)cc1`: the inhibition is 0%.

For the compound `Cc1cc(Br)c(S(=O)(=O)n2nnc3ccccc32)cc1C`, the inhibition was 2%.

As for `CCOCCCNC(=O)C1CC(=O)N(C2CCCC2)C1` (stereo not given), the inhibition was 2%.

Regarding `COCCn1c(SCC(=O)Nc2nnc(C)s2)nnc1-c1c[nH]c2ccccc12`, the inhibition was 0%.

In the case of `Cc1nc(N)[nH]c(=O)c1CCC(=O)OCC(C)C`, the inhibition was 0%.

Take `Cc1ccc2cc(CN(Cc3ccc(F)cc3)Cc3nnnn3C3CCCC3)c(=O)[nH]c2c1`: the inhibition was 6%.

As to `Cc1nnc(SCc2ccccc2)n1N`, the inhibition is 0%.

As for `Cc1sc2nc(SCC(=O)NCc3ccco3)n(CCc3ccccc3)c(=O)c2c1C`, the inhibition was 0%.

For `N#Cc1c(N2CCOCC2)nc(N2CCCCC2)c2c1CCN(C1CCCCC1)C2`, the inhibition was 0%.

As for `O=C(NCCCCNC(=O)c1c(F)c(F)c(F)c(F)c1F)c1c(F)c(F)c(F)c(F)c1F`, the inhibition is 0%.

Consider `COc1ccccc1C(=O)N1CCN=C1SCc1cccnc1`, for which the inhibition is 0%.

As for `CCC(C)N=C1SCC(C)(/C=N/O)S1` (stereo not given), the inhibition is 0%.

With `Nc1nc(NC(=O)c2cccs2)nn1-c1ccccc1`, the inhibition was 1%.

For the compound `Cc1nn(C)c(C)c1NC(=O)CSc1nc(Cc2ccccc2)nc2c1cnn2-c1ccccc1`, the inhibition was 2%.

As to `N#Cc1cnn(Cc2ccc(Cl)cc2)c1N`, the inhibition was 0%.

In the case of `COc1ccc(NC(=O)c2ccco2)cc1NC(=O)c1cccs1`, the inhibition is 0%.

On to `Cc1n[nH]c(C)c1S(=O)(=O)N1CCN(c2ccccn2)CC1`, for which the inhibition is 2%.

`COC(=O)c1ccccc1NS(=O)(=O)c1ccc(F)cc1`: the inhibition was 0%.

For the compound `COc1ccc(N2CCN(c3oc(COc4ccccc4Cl)nc3C#N)CC2)cc1`, the inhibition is 0%.

Regarding `Cc1ccc2ncnc(NCCCN3CCOCC3)c2c1`, the inhibition is 1%.

Take `COC(=O)[C@@H](NC(=O)NCc1ccccc1Cl)C(C)C`: the inhibition was 0%.

With `N=c1c(C(=O)NCc2ccc(F)cc2)cc2c(=O)n3ccccc3nc2n1CCCN1CCOCC1`, the inhibition was 0%.
